This is part of a sample that, as a whole, favours compounds with a hit. Of some 83,000 tested, about 20% had one in any assay.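 The test compound was applied at a single concentration to cells in 96-well plates for 48 hours, and percent growth was recorded.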 The source made the active and inactive calls. How the source made its calls: active means growth percent below 10; inactive means the rest.

This experiment concerns RXF 393 renal. In words: NCI-60 one-dose screen, 48 h (100 = growth as untreated, 0 = no growth, -100 = all killed). The note with it: 10 µM unless noted.
Regarding `Cc1nc2cncc(C#Cc3cncc(C(=O)Nc4ccc(CN5CCN(C)CC5)c(C(F)(F)F)c4)c3)c2nc1C`, the growth is -26.2% (active).
For the compound `CCN(CC)CCC(CNc1c2ccc(Cl)cc2nc2ccc(OC)cc12)c1ccccc1` (centres undefined), the growth is -97.7% (active).
`Cc1csc(NC(c2ccc(Br)cc2)c2c(C)nc3ccccn23)n1` (centres undefined): the growth is 112% (inactive).
As to `O=C(NCCCNc1nccc(-n2ccc3cccnc32)n1)c1c(F)cccc1F`, the growth was 108% (inactive).
For the compound `COc1ccc(/C=C\c2cc(OC)c(OC)c(OC)c2)cc1OC(=O)c1cccc(Cn2cc(CCOC(=O)c3cccc(Cn4nnc5c4C(=O)c4ccccc4C5=O)c3)nn2)c1`, the growth was 15.9% (inactive).
In the case of `O=C(Nc1ccc(NCCN2CCOCC2)nc1)c1ccc([N+](=O)[O-])cc1`, the growth was 124% (inactive).
On to `CCOC(=O)C1C(=O)C=C(c2ccc(OC)cc2)CC1c1sc(N(C)Cc2ccccc2)nc1Cl` (centres undefined), for which the growth is 93.9% (inactive).
As to `NC(=S)N/N=C(/CCN1CCCC1)CC(C1=C(O)C2=CCCCC2OC1=O)c1ccccc1` (centres undefined), the growth was 106% (inactive).
Take `O=C(NNC(=O)N1c2ccccc2C=Cc2ccccc21)c1ccccc1`: the growth is 106% (inactive).
For the compound `Cc1ccc(S(=O)(=O)n2cc(C(=O)C(=O)Nc3ccncc3)c3ccccc32)cc1`, the growth was 9.66% (active).
Turning to `COc1ccc(C2=C(c3cc(OC)c(OC)c(OC)c3)C(=O)CC2)cc1`, the growth was 1.23% (active).
`Cn1ccc(Nc2nccc(Oc3ccc(C(=O)Nc4cccc(F)c4)c(Cl)c3)n2)c1`: the growth was 105% (inactive).
With `CCOc1cc2c(Cl)ncnc2c(OCC)c1OCC`, the growth is -5.68% (active).
Regarding `NC(N)=Nc1nc2ccccc2o1`, the growth is 114% (inactive).
For `CC(C)CC1NC(C)(C)CO1` (centres undefined), the growth is 109% (inactive).
Take `COc1cc(/C=N\NC(=O)CN2CCN(c3cc4c(cc3F)c(=O)c(C(=O)N/N=C/c3cc(OC)c(OC)c(OC)c3)cn4C3CC3)CC2)cc(OC)c1OC`: the growth is -3.67% (active).
Consider `COc1ccc(-c2nc3sc(-c4cc(OC)c(OC)c(OC)c4)nn3c2/C=C2/C(=O)Nc3ccc(F)cc32)cc1`, for which the growth was -32% (active).
As for `Nc1cccc(-c2nc3sccn3c2-c2ccnc(NCCNS(=O)(=O)c3ccc(C(F)(F)F)cc3)n2)c1`, the growth is 48.7% (inactive).
As for `COc1ccc(-c2ccc(-c3ccc(C(=N)N)s3)s2)cc1Cl`, the growth is -87.5% (active).
As to `NC(=O)c1c(NC(=S)Nc2ccc(OC(F)(F)F)cc2)sc2c1CCC1(C2)OCCO1`, the growth is 116% (inactive).
With `COc1ccc2[nH]c(C(=O)OCc3ccc4c(Cl)cc(Cl)c(O)c4n3)cc2c1` the figure was -93% (active).
In the case of `CCO/C=N/C1=C(C#N)C(c2ccc(Cl)cc2)c2c(c3ccccc3n(C)c2=O)O1` (centres undefined), the growth was 56.8% (inactive).
As to `COc1ccc(S(=O)(=O)Nc2cc(/C=C\c3cc(OC)c(OC)c(OC)c3)cc(OC)c2OC)cc1`, the growth is 40.9% (inactive).
Consider `CCCCNC(=O)Oc1ccc(/C(=C(\C)c2ccccc2)c2ccc(OCCN(CC)CC)cc2)cc1`, for which the growth was 52.8% (inactive).
As for `COc1ccc(S(=O)(=O)n2cc(C(=O)C(=O)Nc3ccncc3)c3ccccc32)cc1F`, the growth was 90.9% (inactive).
Consider `CC(C)(C)n1cc(-c2ccnc(NCCCNS(=O)(=O)c3ccc(Br)cc3)c2)c(-c2cccc(O)c2)n1`, for which the growth was 20.8% (inactive).
For the compound `O=Nc1c(-c2cccc([N+](=O)[O-])c2)nc2ncccn12`, the growth is -3.85% (active).
With `O=C1/C(=C/c2ccc([N+](=O)[O-])cc2)CN(C(=O)CCN2CCC(=NO)CC2)C/C1=C\c1ccc([N+](=O)[O-])cc1`, the growth was -76.5% (active).
For the compound `CCOC(=O)C1=C(C)NC(C)=C(C(=O)OCC)C1(C)C`, the growth is 98.1% (inactive).
As to `CCCCN(CCCC)C(=N)c1ccnc2ccccc12`, the growth is 127% (inactive).
In the case of `C1=Cc2ccccc2N(c2nnc(-c3ccccc3)o2)c2ccccc21`, the growth is 91.1% (inactive).
In the case of `CCCCCCCCCCCCCCCCCCNC(=O)[C@H]1CSC(c2ccc(OC)cc2O)N1` (some centres undefined), the growth is 32.5% (inactive).
As to `COc1ccc(C(=O)c2cc(OC)c3c(c2)OCO3)cc1O`, the growth is -4.75% (active).
In the case of `COc1ccc(-c2cc(-c3ccccc3)nc(SCCCC(=O)NO)n2)cc1OC`, the growth was -21.1% (active).
Consider `CCOC(=O)C1CCNC(=O)C1=O` (centres undefined), for which the growth is 108% (inactive).
`COc1ccc(Nc2[nH]n3c(=O)cc(-c4ccccc4)nc3c2C(=O)Nc2ccc(C)cc2)c(OC)c1`: the growth is 92.1% (inactive).
Take `COc1ccc(-c2cn(-c3cccc(C(=O)/C=C/c4cc(OC)c(OC)c(OC)c4)c3)c(=O)[nH]2)cc1OC`: the growth is 65.8% (inactive).
`Cc1ccc(S(=O)(=O)NC(=O)n2cc(-c3ccncc3)c(-c3ccc(Cl)c(O)c3)n2)cc1`: the growth was 114% (inactive).
As for `COC(=O)C1CCCN1C(=O)[C@@H]1CCCN1C(=O)[C@H](Cc1c[nH]c2ccccc12)NC(=S)Nc1cc(C(F)(F)F)cc(C(F)(F)F)c1` (some centres undefined), the growth was 43.7% (inactive).

Source of the values: PubChem BioAssay (NCI).
